Experimental findings from PubChem BioAssay (Tox21) are described below.

Assay [1] can be described thus: A CellTox Green Cytotoxicity Assay to monitor cytotoxicity in HepG2 cells - 0 hour (AID 1224882). Note: nearly all actives have a fitted effect of over 35% in size. Note: potency is the fitted concentration of half-maximal effect. Put shortly: (§1)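 Nonlytic assay: viable cells exclude the dye, so fluorescence scales with cell death. HepG2 at 600 cells/well, compounds added after 5 h, signal read across 40 h.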
A short description of assay [2]: A CellTox Green Cytotoxicity Assay to monitor cytotoxicity in HepG2 cells - 32 hour (AID 1224883). Note: nearly all actives have a fitted effect of over 50% in size. Note: potency is the fitted concentration of half-maximal effect. In a few lines: as §1
Assay [3] in a line: A CellTox Green Cytotoxicity Assay to monitor cytotoxicity in HEK293 cells - 8 hour (AID 1224884). Note: nearly all actives have a fitted effect of over 35% in size. Note: potency is the fitted concentration of half-maximal effect. In a few lines:
(§2)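 Seeding of HEK293 cells together with cytotoxicity dye preceded a 5 h incubation at 37 C/5% CO2. Test compounds in DMSO were then added and fluorescence monitored across 40 h.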

A short description of assay [4]: qHTS RealTime-Glo MT Cell Viability Assay in HepG2 cells - 16 hour (AID 1224885). Note: nearly all actives have a fitted effect of over 50% in size. In a few lines: (§3)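 Luminescence read-out: viable HepG2 cells reduce a prosubstrate to a NanoLuc substrate, giving a signal proportional to live cell number. Reads taken at 0, 8, 16, 24, 32 and 40 h of compound exposure at 37 C.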
A short description of assay [5]: qHTS RealTime-Glo MT Cell Viability Assay in HEK293 cells - 24 hour (AID 1224886). Note: top concentration of the series differs between compounds; nearly all actives have a fitted effect of over 50% in size. Put shortly: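 Nonlytic real-time viability readout: viable cells convert prosubstrate to NanoLuc substrate, giving luminescence proportional to live cell number. HEK293, 600 cells/well, compound added after 5 h, continuous culture at 37 C.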
In general terms: qHTS replaces the single test concentration by a dilution series.

Assay [6] in a line: qHTS RealTime-Glo MT Cell Viability Assay in HEK293 cells - 8 hour (AID 1224887). Note: top concentration of the series differs between compounds; nearly all actives have a fitted effect of over 50% in size. Put shortly: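 Tox21 screen in HEK293 using RealTime-Glo MT chemistry, with cells and reagent co-dispensed. Luminescence proportional to viable cell number was captured at intervals during 40 h compound exposure at 37 C.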
Assay [7] in a line: A CellTox Green Cytotoxicity Assay to monitor cytotoxicity in HEK293 cells - 16 hour (AID 1224888). Note: nearly all actives have a fitted effect of over 35% in size. Note: potency is the fitted concentration of half-maximal effect. Put shortly:
as §2

A short description of assay [8]: qHTS RealTime-Glo MT Cell Viability Assay in HepG2 cells - 0 hour (AID 1224889). Note: nearly all actives have a fitted effect of over 50% in size. In a few lines: as §3
Assay [9] is described as follows: A CellTox Green Cytotoxicity Assay to monitor cytotoxicity in HepG2 cells - 8 hour (AID 1224890). Note: nearly all actives have a fitted effect of over 45% in size. In a few lines: as §1
Assay [10] is described as follows: qHTS assay to identify small molecule antagonists of the estrogen receptor alpha (ER-alpha) signaling pathway using the BG1 cell line in the presence of 0.1 nM 17-beta-estradiol - cell viability counter screen (AID 1259241). Note: nearly all actives have a fitted effect of over 40% in size. Put shortly: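 Measures cytotoxicity alongside the ER-alpha antagonist readout: VM7Luc4E2 cells, charcoal-stripped serum, 0.1 nM 17beta-estradiol final, 22 hr compound incubation at 37C, CellTiter-Fluor fluorescence.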

Unmarked numbers belong to inactive results. Records with an inconclusive call do not appear. Active and inactive are the calls of the source. Calls come from the whole dose curve; as a rule, active = well fitted curve in the direction sought with a large enough effect in the repeat runs; inconclusive = weak or mixed curves; inactive = no such curve, though single readings can be large; an effect the other way counts as inactive or inconclusive.

As for `CN(CC1(C)CCCO1)S(=O)(=O)c1ccc(Cl)c(S(N)(=O)=O)c1` (centres undefined), the Potency result in [1], in assay [2], in assay [3], in assay [5], in assay [6] and in [7] was “inactive” throughout. Besides, the Potency result in assay [8], in [9] and in [10] was “inactive” in each case. The molecule was called inactive in assay [4].
In the case of `CCOC(=O)CS`, the Potency entry in [1], in assay [2], in assay [3], in [5], in assay [6] and in assay [7] was “inactive” each time. The Potency result in [8], in [9] and in assay [10] was “inactive” in each case. In [4], the result was inactive.
Take `CC(C)(CO)[C@@H](O)C(=O)NCCC(=O)O`: the Potency result in [1], in [2], in [3], in assay [5], in assay [6] and in assay [7] was “inactive” each time. In addition, the Potency entry in [8], in assay [9] and in assay [10] was “inactive” throughout. In [4], the molecule was classed as inactive.
Regarding `C[C@@H](N)C(=O)O`, the Potency entry in assay [1], in assay [2], in assay [3], in [5], in assay [6] and in assay [7] was “inactive” each time. In addition, the Potency entry in assay [8] and in assay [10] was “inactive” in each case. Further, in assay [4], the molecule was called inactive.
For `CNCCC(Oc1ccccc1OC)c1ccccc1` (centres undefined), the Potency result in assay [1], in [2], in [3], in assay [5], in assay [6] and in [7] was “inactive” throughout. Besides, the Potency entry in [8], in assay [9] and in assay [10] was “inactive” throughout. For the same molecule, in assay [4], the call was inactive.
As to `O=c1[nH]c(=O)n([C@H]2C[C@H](O)[C@@H](CO)O2)cc1C(F)(F)F`, the Potency result in [1], in [2], in [3], in assay [5], in [6] and in [7] was “inactive” each time. Besides, the Potency result in [8] and in assay [10] was “inactive” throughout. Further, the molecule was called inactive in assay [4].
For `CC1CN(c2ccccc2)NC1=O` (centres undefined), the Potency result in assay [1], in assay [2], in [3], in assay [5], in assay [6] and in assay [7] was “inactive” each time. The Potency result in [8] and in assay [10] was “inactive” in each case. Further, in assay [4], the molecule was called inactive.
As for `C[C@]12C(=O)OC(=O)[C@H]1[C@H]1C=C[C@@H]2C1`, the Potency result in assay [1], in assay [2], in [3], in [5], in assay [6] and in assay [7] was “inactive” throughout. The Potency result in [8] and in assay [10] was “inactive” in each case. Moreover, in assay [4], the call was inactive.
In the case of `Cc1ccc(C=O)s1`, the Potency in [1] is 43.6 µM (active); in [2], 38.9 µM (active); in assay [3], 43.6 µM (active); in [7], 38.9 µM (active). Also, in [4], the call was inactive. For the same molecule, the Potency entry in [5], in assay [6], in assay [8] and in [10] was “inactive” in each case.
With `CC(=O)OC(C)OC(C)=O`, the Potency entry in assay [1], in assay [2], in assay [3], in assay [5], in assay [6] and in assay [7] was “inactive” throughout. The Potency entry in assay [8], in [9] and in assay [10] was “inactive” throughout. For the same molecule, the call in [4] was inactive.
With `CCCCC(=O)O[C@]1(C(=O)CO)[C@H](C)C[C@H]2[C@@H]3CCC4=CC(=O)C=C[C@]4(C)[C@@]3(F)[C@@H](O)C[C@@]21C`, the Potency result in assay [1], in assay [2], in assay [3], in [5], in assay [6] and in assay [7] was “inactive” in each case. Moreover, in assay [10], the Potency result was “inactive”. In addition, the result in assay [4] was inactive.
For the molecule `CC(C)O`, the Potency entry in [1], in assay [2], in [3], in assay [5], in assay [6] and in assay [7] was “inactive” in each case. The Potency entry in [8], in assay [9] and in assay [10] was “inactive” each time. Moreover, in [4], the call was inactive.
Regarding `Cc1c(N)cccc1N`, the Potency entry in assay [1], in assay [2], in [3], in assay [5], in assay [6] and in [7] was “inactive” each time. Further, the Potency entry in assay [8], in assay [9] and in assay [10] was “inactive” throughout. Also, the molecule was called inactive in assay [4].
For the molecule `CC(C)C[C@H](NC(=O)OCC1c2ccccc2-c2ccccc21)C(=O)O`, the Potency entry in assay [1], in assay [2], in assay [3], in [5], in assay [6] and in assay [7] was “inactive” throughout. Also, the Potency entry in [9] and in [10] was “inactive” in each case. The molecule was classed as inactive in assay [4].
As for `C=O`, the Potency entry in [1], in [2], in [3], in assay [5], in [6] and in assay [7] was “inactive” in each case. Moreover, the Potency entry in assay [8] and in [10] was “inactive” each time. The molecule was classed as inactive in assay [4].
Turning to `Cc1cccc(C)c1NC(=O)CN1CCCCCC1`, the Potency entry in assay [1], in assay [2], in [3], in assay [5], in assay [6] and in assay [7] was “inactive” each time. The Potency entry in assay [8], in assay [9] and in assay [10] was “inactive” each time. In addition, the outcome in assay [4] was inactive.
As for `CC(=O)N(CC(O)CN(C(C)=O)c1c(I)c(C(=O)NCC(O)CO)c(I)c(C(=O)NCC(O)CO)c1I)c1c(I)c(C(=O)NCC(O)CO)c(I)c(C(=O)NCC(O)CO)c1I` (centres undefined), the Potency entry in assay [1], in assay [2], in assay [3], in assay [5], in assay [6] and in assay [7] was “inactive” in each case. Moreover, the Potency entry in [8] and in [10] was “inactive” each time. Moreover, the call in assay [4] was inactive.
As to `Cc1cc(S(=O)(=O)O)c(N)cc1Cl`, the Potency entry in assay [1], in assay [2], in assay [3], in [5], in assay [6] and in assay [7] was “inactive” throughout. The Potency entry in assay [8], in assay [9] and in assay [10] was “inactive” throughout. The result in [4] was inactive.
As for `CCc1nnc(NS(=O)(=O)c2ccc(N)cc2)s1`, the Potency entry in [1], in [2], in assay [3], in assay [5], in assay [6] and in assay [7] was “inactive” each time. For the same molecule, the Potency entry in assay [8] and in assay [10] was “inactive” each time. The result in assay [4] was inactive.
